Experimental data reported in the supplement of paper PMC7411054.
Structures can show the parent of a compound that is named as a salt.

Legend:
Conditions in all cases: treatment time: 24 h
A549-ACTB-RAB5A [1] = experiment: lowest phenotypically active concentration; higher = less potent
How it was run: (§1)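 Fifteen gene-edited A549, HepG2 and WPMY1 reporter lines (BFP segmentation plus GFP and RFP/FusionRed markers) were treated at 0.3, 1, 3 or 9 µM for 24 h, four wells each, then imaged live. Live-cell features per well were normalised to DMSO control wells. Deviation required ≥3 of 4 wells beyond the 95th percentile of DMSO Euclidean distances, and reproducibility required median replicate Pearson correlation above the 95th percentile of non-replicates. Phenotypic activity needed both criteria.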

A549-ACTB-RAB5A [2] = experiment: phenotypically active (imaging signature differs from DMSO and reproducible) at any of 0.3-9 uM (binary (1 = active, 0 = inactive)); higher = active
How it was run: as §1

A549-CANX-COX4 [3] = experiment: as above
How it was run: as §1

A549-GM130-SQSTM1 [4] = experiment: as above
How it was run: as §1

A549-TP53BP1-CLTA [5] = experiment: as above
How it was run: as §1

A549-TUBA1B-RELA [6] = experiment: as above
How it was run: as §1

HepG2-ACTB-RAB5A = experiment: as above
How it was run: as §1

HepG2-CANX-COX4 = experiment: as above
How it was run: as §1

HepG2-GM130-SQSTM1 = experiment: as above
How it was run: as §1

HepG2-TP53BP1-CLTA = experiment: as above
How it was run: as §1

HepG2-TUBA1B-RELA = experiment: as above
How it was run: as §1

WPMY1-ACTB-RAB5A = experiment: as above
How it was run: as §1

WPMY1-CANX-COX4 = experiment: as above
How it was run: as §1

WPMY1-GM130-SQSTM1 = experiment: as above
How it was run: as §1

WPMY1-TP53BP1-CLTA = experiment: as above
How it was run: as §1

WPMY1-TUBA1B-RELA = experiment: as above
How it was run: as §1

A549-CANX-COX4 [7] = experiment: lowest phenotypically active concentration; higher = less potent
How it was run: as §1

A549-GM130-SQSTM1 [8] = experiment: as above
How it was run: as §1

A549-TP53BP1-CLTA [9] = experiment: as above
How it was run: as §1

A549-TUBA1B-RELA [10] = experiment: as above
How it was run: as §1

Compound | lowest phenotypically active concentration (A549-ACTB-RAB5A [1]) | phenotypically active (A549-ACTB-RAB5A [2]) | phenotypically active (A549-CANX-COX4 [3]) | phenotypically active (A549-GM130-SQSTM1 [4]) | phenotypically active (A549-TP53BP1-CLTA [5]) | phenotypically active (A549-TUBA1B-RELA [6]) | phenotypically active (HepG2-ACTB-RAB5A) | phenotypically active (HepG2-CANX-COX4) | phenotypically active (HepG2-GM130-SQSTM1) | phenotypically active (HepG2-TP53BP1-CLTA) | phenotypically active (HepG2-TUBA1B-RELA) | phenotypically active (WPMY1-ACTB-RAB5A) | phenotypically active (WPMY1-CANX-COX4) | phenotypically active (WPMY1-GM130-SQSTM1) | phenotypically active (WPMY1-TP53BP1-CLTA) | phenotypically active (WPMY1-TUBA1B-RELA) | lowest phenotypically active concentration (A549-CANX-COX4 [7]) | lowest phenotypically active concentration (A549-GM130-SQSTM1 [8]) | lowest phenotypically active concentration (A549-TP53BP1-CLTA [9]) | lowest phenotypically active concentration (A549-TUBA1B-RELA [10])
Nc1nc(OCC2CCCCC2)c2nc[nH]c2n1 | 9 µM | 1 (active) | 0 (inactive) | 0 (inactive) | 0 (inactive) | 0 (inactive) | 0 (inactive) | 0 (inactive) | 0 (inactive) | 0 (inactive) | 0 (inactive) | 0 (inactive) | 0 (inactive) | 0 (inactive) | 0 (inactive) | 0 (inactive) |  |  |  | 
Cn1nnc2c(C(N)=O)ncn2c1=O [temozolomide] |  | 0 (inactive) | 0 (inactive) | 0 (inactive) | 0 (inactive) | 0 (inactive) | 0 (inactive) | 0 (inactive) | 0 (inactive) | 0 (inactive) | 0 (inactive) | 0 (inactive) | 0 (inactive) | 0 (inactive) | 0 (inactive) | 0 (inactive) |  |  |  | 
O=c1ncn2nc(Sc3ccc(F)cc3F)ccc2c1-c1c(Cl)cccc1Cl | 9 µM | 1 (active) | 0 (inactive) | 0 (inactive) | 0 (inactive) | 0 (inactive) | 0 (inactive) | 0 (inactive) | 0 (inactive) | 0 (inactive) | 0 (inactive) | 0 (inactive) | 0 (inactive) | 0 (inactive) | 0 (inactive) | 0 (inactive) |  |  |  | 
Nn1nnc2ccccc21 |  | 0 (inactive) | 0 (inactive) | 0 (inactive) | 0 (inactive) | 0 (inactive) | 0 (inactive) | 0 (inactive) | 0 (inactive) | 0 (inactive) | 0 (inactive) | 0 (inactive) | 0 (inactive) | 0 (inactive) | 0 (inactive) | 0 (inactive) |  |  |  | 
COc1ccc2c(NC(=O)Nc3cccc(C(F)(F)F)n3)ccnc2c1 | ≤ 0.3 µM | 1 (active) | 1 (active) | 1 (active) | 1 (active) | 1 (active) | 1 (active) | 1 (active) | 1 (active) | 1 (active) | 1 (active) | 1 (active) | 1 (active) | 1 (active) | 1 (active) | 0 (inactive) | 9 µM | 3 µM | 9 µM | 3 µM
COC(=O)c1c(-c2cc(OC)c(OC)c(OC)c2)c2ccnc(OCc3ncccn3)c2c(=O)n1Cc1ccnc(C)c1 [T 0156 hydrochloride] |  | 0 (inactive) | 0 (inactive) | 0 (inactive) | 0 (inactive) | 0 (inactive) | 0 (inactive) | 0 (inactive) | 0 (inactive) | 0 (inactive) | 0 (inactive) | 0 (inactive) | 0 (inactive) | 0 (inactive) | 0 (inactive) | 0 (inactive) |  |  |  | 
Nc1nc(Cl)nc2c1ncn2[C@@H]1O[C@H](CO)[C@@H](O)[C@@H]1F [clofarabine] | 1 µM | 1 (active) | 1 (active) | 1 (active) | 1 (active) | 1 (active) | 1 (active) | 1 (active) | 1 (active) | 1 (active) | 1 (active) | 1 (active) | 1 (active) | 1 (active) | 1 (active) | 1 (active) | ≤ 0.3 µM | 1 µM | 1 µM | 1 µM
CC1=C(C(=O)Nc2cc3cn[nH]c3cc2F)C(c2ccc(C(F)(F)F)cc2)CC(=O)N1 (configuration not stated) | ≤ 0.3 µM | 1 (active) | 1 (active) | 1 (active) | 1 (active) | 1 (active) | 1 (active) | 1 (active) | 1 (active) | 1 (active) | 1 (active) | 1 (active) | 1 (active) | 1 (active) | 1 (active) | 1 (active) | 1 µM | 1 µM | ≤ 0.3 µM | ≤ 0.3 µM
COc1ccc(-c2cc3c(C)nc(N)nc3n([C@H]3CC[C@H](OCCO)CC3)c2=O)cn1 | ≤ 0.3 µM | 1 (active) | 1 (active) | 1 (active) | 1 (active) | 1 (active) | 1 (active) | 1 (active) | 1 (active) | 1 (active) | 1 (active) | 1 (active) | 1 (active) | 1 (active) | 1 (active) | 1 (active) | ≤ 0.3 µM | ≤ 0.3 µM | ≤ 0.3 µM | ≤ 0.3 µM
CC(=O)O[C@@]12CO[C@@H]1C[C@H](O)[C@@]1(C)C(=O)[C@H](O)C3=C(C)[C@@H](OC(=O)[C@H](O)[C@@H](NC(=O)OC(C)(C)C)c4ccccc4)C[C@](O)([C@@H](OC(=O)c4ccccc4)[C@H]21)C3(C)C [Docetaxel] | ≤ 0.3 µM | 1 (active) | 1 (active) | 1 (active) | 1 (active) | 1 (active) | 1 (active) | 1 (active) | 1 (active) | 1 (active) | 1 (active) | 1 (active) | 1 (active) | 1 (active) | 1 (active) | 1 (active) | ≤ 0.3 µM | ≤ 0.3 µM | ≤ 0.3 µM | ≤ 0.3 µM
C/C=C1\NC(=O)[C@H]2CSSCCC=C[C@H](CC(=O)N[C@H](C(C)C)C(=O)N2)OC(=O)[C@H](C(C)C)NC1=O | ≤ 0.3 µM | 1 (active) | 1 (active) | 1 (active) | 1 (active) | 1 (active) | 1 (active) | 1 (active) | 1 (active) | 1 (active) | 1 (active) | 1 (active) | 1 (active) | 1 (active) | 1 (active) | 1 (active) | ≤ 0.3 µM | ≤ 0.3 µM | ≤ 0.3 µM | ≤ 0.3 µM
Cc1cc(C)cc(C(=O)NOCCCCCC(=O)NO)c1 | ≤ 0.3 µM | 1 (active) | 1 (active) | 1 (active) | 1 (active) | 1 (active) | 1 (active) | 1 (active) | 1 (active) | 1 (active) | 1 (active) | 1 (active) | 1 (active) | 1 (active) | 1 (active) | 1 (active) | ≤ 0.3 µM | ≤ 0.3 µM | 1 µM | ≤ 0.3 µM
